Assay results from PubChem BioAssay AID1159580 (chemical genetic matrix, 2015).
Several values for one entry are separate records, joined by “and”; a condition that tells them apart may be missing. Equal entries are not always repeated. Among all 5,500 compounds or so, about 2,000 (36%) were called active. Roughly 18% stayed inconclusive and do not appear here. Cut-off read from the data, not from the text of the source: active = normalized growth mostly below about 0.91 (no sharp cut-off); inconclusive = no clear call, values can overlap the other calls; inactive = mostly above about 0.92. This is one part of the list.

Test: chemical genetic growth profiling, strain panel (AID 1159580);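 note: tested at 20 µM; growth read once vehicle control cultures reached saturation at 30 °C; 1 = growth at the plate median or of vehicle wells; lower values mean less growth of the strain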
Settings: growth OD

Measured: normalized growth

O=C1CCCN1CC#CCN1CCCC1
inactive: S. cerevisiae deletion strains, locus YJR075W, strain HOC1, stronger effect = lower value 0.988 and 1 | S. cerevisiae deletion strains, locus YKL009W, strain mrt4, stronger effect = lower value 1.02 and 1.05 | S. cerevisiae deletion strains, locus YKL068W, stronger effect = lower value 1 | S. cerevisiae deletion strains, locus YKL085W, strain MDH1 (second series), stronger effect = lower value 1.02 | S. cerevisiae deletion strains, locus YKL085W, strain MDH1, stronger effect = lower value 1.02 | S. cerevisiae deletion strains, locus YKL160W, strain elf1, stronger effect = lower value 1.02 | S. cerevisiae deletion strains, locus YKL190W, strain CNB1, stronger effect = lower value 0.989 and 1.02 | S. cerevisiae deletion strains, locus YKR001C, strain vps1, stronger effect = lower value 1.01 and 1.02 | S. cerevisiae deletion strains, locus YKR026C, strain gcn3, stronger effect = lower value 1.02 | S. cerevisiae deletion strains, locus YKR091W, strain srl3, stronger effect = lower value 1.02 | S. cerevisiae deletion strains, locus YLL001W, strain dnm1, stronger effect = lower value 1.02 | S. cerevisiae deletion strains, locus YLL026W, stronger effect = lower value 1.01 | S. cerevisiae deletion strains, locus YLL041C, strain sdh2, stronger effect = lower value 1.02 | S. cerevisiae deletion strains, locus YLR027C, strain aat2, stronger effect = lower value 1.02 | S. cerevisiae deletion strains, locus YLR039C, strain RIC1, stronger effect = lower value 1.03 and 1.01 | S. cerevisiae deletion strains, locus YLR058C, strain SHM2, stronger effect = lower value 1.01 | S. cerevisiae deletion strains, locus YLR102C, strain apc9, stronger effect = lower value 1.01 and 1.02 | S. cerevisiae deletion strains, locus YLR113W, strain HOG1, stronger effect = lower value 1.04 | S. cerevisiae deletion strains, locus YLR221C, strain rsa3, stronger effect = lower value 1 | S. cerevisiae deletion strains, locus YLR258W, strain gsy2, stronger effect = lower value 1.02 | S. cerevisiae deletion strains, locus YLR262C, strain YPT6 (second series), stronger effect = lower value 1.03 | S. cerevisiae deletion strains, locus YLR262C, strain YPT6, stronger effect = lower value 1.05 and 1.02 | S. cerevisiae deletion strains, locus YLR268W, strain sec22, stronger effect = lower value 1.02 and 0.991 | S. cerevisiae deletion strains, locus YLR320W, strain mms22, stronger effect = lower value 1.02 | S. cerevisiae deletion strains, locus YLR330W, strain CHS5, stronger effect = lower value 1 and 1.01 | S. cerevisiae deletion strains, locus YLR342W, strain FKS1 (second series), stronger effect = lower value 1.02 and 1.06 | S. cerevisiae deletion strains, locus YLR342W, strain FKS1, stronger effect = lower value 1.02 | S. cerevisiae deletion strains, locus YLR357W, strain rsc2, stronger effect = lower value 1.05 | S. cerevisiae deletion strains, locus YLR370C, strain arc18, stronger effect = lower value 1.02 | S. cerevisiae deletion strains, locus YLR371W, strain rom2, stronger effect = lower value 0.994 and 1.03 | S. cerevisiae deletion strains, locus YLR384C, strain iki3, stronger effect = lower value 1.03 | S. cerevisiae deletion strains, locus YLR418C, strain cdc73, stronger effect = lower value 1.05 and 0.979 | S. cerevisiae deletion strains, locus YML016C, strain PPZ1, stronger effect = lower value 1.01 | S. cerevisiae deletion strains, locus YML032C, strain rad52, stronger effect = lower value 1.01 and 1.04 | S. cerevisiae deletion strains, locus YML120C, strain ndi1, stronger effect = lower value 1.03 | S. cerevisiae deletion strains, locus YML124C, strain tub3, stronger effect = lower value 1 | S. cerevisiae deletion strains, locus YMR058W, strain fet3, stronger effect = lower value 1.03 | S. cerevisiae deletion strains, locus YMR078C, strain ctf18, stronger effect = lower value 1.03 and 1.02 | S. cerevisiae deletion strains, locus YMR125W, strain sto1, stronger effect = lower value 1.04 | S. cerevisiae deletion strains, locus YMR129W, stronger effect = lower value 1.03 | S. cerevisiae deletion strains, locus YMR205C, strain PFK2, stronger effect = lower value 1.02 | S. cerevisiae deletion strains, locus YMR223W, strain ubp8, stronger effect = lower value 1.02 and 1.03 | S. cerevisiae deletion strains, locus YMR231W, strain pep5, stronger effect = lower value 1.03 | S. cerevisiae deletion strains, locus YMR263W, strain SAP30, stronger effect = lower value 1.01 | S. cerevisiae deletion strains, locus YMR307W, strain GAS1, stronger effect = lower value 1 and 0.983 | S. cerevisiae deletion strains, locus YNL067W, strain RPL9B, stronger effect = lower value 0.998 and 1.01 | S. cerevisiae deletion strains, locus YNL071W, strain lat1, stronger effect = lower value 1.02 | S. cerevisiae deletion strains, locus YNL128W, strain TEP1, stronger effect = lower value 1.01 | S. cerevisiae deletion strains, locus YNL153C, strain GIM3, stronger effect = lower value 1.03 and 0.992 | S. cerevisiae deletion strains, locus YNL175C, strain NOP13, stronger effect = lower value 0.992 | S. cerevisiae deletion strains, locus YNL183C, strain NPR1, stronger effect = lower value 0.999 | S. cerevisiae deletion strains, locus YNL197C, strain WHI3, stronger effect = lower value 0.986 | S. cerevisiae deletion strains, locus YNL209W, strain ssb2, stronger effect = lower value 1.02 | S. cerevisiae deletion strains, locus YNL224C, strain SQS1, stronger effect = lower value 1.01 | S. cerevisiae deletion strains, locus YNL233W, strain BNI4, stronger effect = lower value 0.993 and 0.996 | S. cerevisiae deletion strains, locus YNL248C, strain rpa49, stronger effect = lower value 1.03 | S. cerevisiae deletion strains, locus YNL250W, strain rad50, stronger effect = lower value 1.02 and 1.01 | S. cerevisiae deletion strains, locus YNL271C, strain bni1, stronger effect = lower value 1.01 and 1.03 | S. cerevisiae deletion strains, locus YNL298W, strain CLA4, stronger effect = lower value 1.03 | S. cerevisiae deletion strains, locus YNL307C, strain MCK1, stronger effect = lower value 1.02 and 1.03 | S. cerevisiae deletion strains, locus YNL322C, strain KRE1 (second series), stronger effect = lower value 1.02 | S. cerevisiae deletion strains, locus YNL322C, strain KRE1, stronger effect = lower value 1 and 1.01 | S. cerevisiae deletion strains, locus YNR049C, strain mso1, stronger effect = lower value 1.02 | S. cerevisiae deletion strains, locus YNR052C, strain pop2, stronger effect = lower value 1.01 and 1.04 | S. cerevisiae deletion strains, locus YOL006C, strain TOP1, stronger effect = lower value 1.03 and 1.04 | S. cerevisiae deletion strains, locus YOL012C, strain htz1 0.71 and 1.25 | S. cerevisiae deletion strains, locus YOL147C, strain pex11, stronger effect = lower value 1.01 | S. cerevisiae deletion strains, locus YOR001W, strain rrp6, stronger effect = lower value 1.04 | S. cerevisiae deletion strains, locus YOR061W, strain CKA2, stronger effect = lower value 1.01 | S. cerevisiae deletion strains, locus YOR069W, strain VPS5, stronger effect = lower value 1 and 1.01 | S. cerevisiae deletion strains, locus YOR070C, strain gyp1, stronger effect = lower value 1.02 | S. cerevisiae deletion strains, locus YOR080W, strain dia2, stronger effect = lower value 1.03 | S. cerevisiae deletion strains, locus YOR083W, strain WHI5 (second series), stronger effect = lower value 1.02 | S. cerevisiae deletion strains, locus YOR083W, strain WHI5, stronger effect = lower value 1.02 | S. cerevisiae deletion strains, locus YOR106W, strain vam3, stronger effect = lower value 1.05 | S. cerevisiae deletion strains, locus YOR136W, strain idh2, stronger effect = lower value 1.01 and 1.02 | S. cerevisiae deletion strains, locus YOR144C, strain elg1, stronger effect = lower value 1 and 1.01 | S. cerevisiae deletion strains, locus YOR184W, strain ser1, stronger effect = lower value 1.04 and 1.05 | S. cerevisiae deletion strains, locus YOR231W, strain MKK1, stronger effect = lower value 1.06 | S. cerevisiae deletion strains, locus YOR265W, strain rbl2, stronger effect = lower value 1.02 | S. cerevisiae deletion strains, locus YOR270C, strain vph1, stronger effect = lower value 1.08 | S. cerevisiae deletion strains, locus YOR290C, strain snf2, stronger effect = lower value 1.02 | S. cerevisiae deletion strains, locus YOR316C, strain cot1, stronger effect = lower value 1.01 | S. cerevisiae deletion strains, locus YPL051W, strain arl3, stronger effect = lower value 1.02 | S. cerevisiae deletion strains, locus YPL055C, strain LGE1, stronger effect = lower value 0.986 and 1.01 | S. cerevisiae deletion strains, locus YPL078C, strain atp4, stronger effect = lower value 1.04 | S. cerevisiae deletion strains, locus YPL106C, strain sse1, stronger effect = lower value 1.02 | S. cerevisiae deletion strains, locus YPL240C, strain hsp82, stronger effect = lower value 1.03 | S. cerevisiae deletion strains, locus YPL241C, strain CIN2, stronger effect = lower value 1 and 1.01 | S. cerevisiae deletion strains, locus YPL256C, strain CLN2, stronger effect = lower value 1.02 | S. cerevisiae deletion strains, locus YPR119W, strain clb2, stronger effect = lower value 1.01 | S. cerevisiae deletion strains, locus YPR141C, strain kar3, stronger effect = lower value 1.01 | S. cerevisiae deletion strains, locus YPR163C, strain tif3, stronger effect = lower value 1.02 and 1 | S. cerevisiae deletion strains, locus YPR167C, strain met16, stronger effect = lower value 1.02 and 1.03 | S. cerevisiae deletion strains, strain wtn01, stronger effect = lower value 1.03 and 1.02 | S. cerevisiae strains, strain wild type, stronger effect = lower value 1 and 1.01
